Compounds with a hit are over-represented: about 19% of the library has one in this group of screens.
IL1B secr inh: qHTS for Inhibitors of Inflammasome Signaling: IL-1-beta AlphaLISA Primary Screen; THP-1 LPS/ATP IL-1B secretion, AlphaLISA, 16 h; active compounds read low; activity change, % at 57.5 µM; 360,000 tested, 4.7% active; AID 743279, 2014; in the data active = activity change below about -50%; inconclusive = mostly about -30% to -49%
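Secreted IL-1B measured by AlphaLISA bead assay after 16 h compound exposure of THP-1 cells; compounds (final up to 57.5 uM) added 1 h before LPS (250 ng/mL) and ATP (1.25 mM) stimulation; lower signal means less secretion.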
HT1080 IDH1KD tx: qHTS for induction of synthetic lethality in tumor cells producing 2HG: qHTS for the HT-1080-IDH1KD cell line; HT-1080 IDH1 knockdown viability, ATP luminescence, 48 h; Potency, µM (titrated, usually from 46.1 µM), for inactives: top-dose activity, negative = toxicity, hits mostly cytotoxic; 360,000 tested, 2% active; AID 686971, 2013;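 also: potency is read from the fitted curve at half-maximal effect; 0% = DMSO wells and -100% = cell-free medium wells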
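Viability of IDH1-knockdown HT-1080 fibrosarcoma cells was assessed by CellTiter-Glo after 48 h at 37 °C with titrated compound; concentration-effect curves were classified by fit quality and response size.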
HT1080-NT tox: qHTS for induction of synthetic lethality in tumor cells producing 2HG: qHTS for the HT-1080-NT fibrosarcoma cell line | HT-1080-NT fibrosarcoma viability, CellTiter-Glo ATP luminescence, 48 h | Potency, µM (highest dose often 46.1 µM), for the others: at the highest dose activity, negative = less viability, hits mostly cytotoxic | 360,000 tested, 1.6% active;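 also: NT is the 2HG producing partner of a matched IDH1 knockdown line; potency is read from the fitted curve at half-maximal effect; 0% = DMSO-treated cells and -100% = media-only wells without cells; nearly all actives have a fitted effect of over 55% in size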
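750 cells/well, RPMI + 5% FBS; 2 h settle, compound pin-transfer, 48 h at 37 degrees C. CellTiter-Glo 10 min RT, luminescence. Normalized to DMSO and media-only wells.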
TDP1 cell CPT: qHTS for Inhibitors of human tyrosyl-DNA phosphodiesterase 1 (TDP1): qHTS in cells in presence of CPT. chicken DT40 Tdp1-/-;hTDP1 cells + 20 nM CPT, ATP luminescence, 48 h. Potency, µM (highest dose often 46.2 µM), inactives show at the highest dose activity change, negative = growth inhibition, most hits filed as inhibitors. 420,000 tested, 12% active; also: potency is read from the fitted curve at half-maximal effect; nearly all actives have a fitted effect of over 55% in size
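Cell growth measured by CellTiter-Glo luminescence after a minimum 48 h, 37 C compound exposure with 20 nM CPT in Tdp1-knockout DT40 cells stably expressing hTDP1, seeded 400/well; qHTS titration format.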
TDP1 cell noCPT: qHTS for Inhibitors of human tyrosyl-DNA phosphodiesterase 1 (TDP1): qHTS in cells in absence of CPT; DT40 Tdp1-/- hTDP1 cells, no CPT, ATP luminescence, 48 h; Potency, µM (highest dose often 46.2 µM), inactives show at the top dose activity change, negative = growth inhibition, usual class: inhibitors; 420,000 tested, 15% active; also: potency is read from the fitted curve at half-maximal effect; nearly all actives have a fitted effect of over 55% in size
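Stably hTDP1-transfected Tdp1-null chicken DT40 cells were treated with library compounds minus camptothecin and grown for at least 48 hr at 37 °C, after which cellular ATP was quantified by luminescence.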
Active calls of the source: *; ? = inconclusive; · = no result shown; [ ] = dose if it differs, or a comment. Unless noted, calls follow the shape of the dose curve; as a rule, active = well fitted curve in the direction sought with a large enough effect; inconclusive = small, poorly fitted or top-dose-only effect, or another doubt; inactive = no such curve, though single readings can be large; an effect the other way counts as inactive or inconclusive. Unless noted, % is scaled to controls: 0 for no effect and ±100 for the full control effect.

SMILES	IL1B secr inh	HT1080 IDH1KD tx	HT1080-NT tox	TDP1 cell CPT	TDP1 cell noCPT
COc1cc(CN(CCN(C)C)Cc2ccccc2)ccc1OCc1ccccc1	-63*	21µM*	23µM*	?	23µM*
Clc1ccc2c(-c3ccccc3)nc(-c3cccs3)nc2c1	39	2%	14%	-10%	-10%
COc1ccc(C2Nc3ccccc3C(=O)N2Cc2ccco2)cc1 (stereo unspecified)	·	·	·	?	13µM*
COCCN(Cc1cc2ccc(C)c(C)c2nc1Cl)C(=O)N1CCOCC1	?	21%	0%	?	?
Clc1cc(Br)ccc1OCCCNCc1ccccc1	-101*	?	23µM*	21µM*	?
COc1ccc(CNC(=S)Nc2cc(C)ccc2C)cc1	8	3%	5%	?	18µM*
CCCCCCSc1cc(-c2nc3cnccn3c2NCc2ccccc2)ccc1OC	0	0%	-13%	?	?
O=C(NCc1ccccc1)[C@@H]1C[C@H]1[C@@H](NP(=O)(c1ccccc1)c1ccccc1)c1ccccc1	0	-2%	?	-27%	?
COc1cccc(C2C(C(=O)Nc3ccc(Cl)cc3)=C(C)Nc3c(C(=O)Nc4ccccc4)cnn32)c1OC (stereo unspecified)	·	·	·	23µM*	?
CN1CCN(C2=Cc3ccccc3Sc3cc(F)ccc32)CC1	?	?	16µM*	?	22µM*
C=CCN=C(C)C1=C(O)C(C)OC1=O (stereo unspecified)	12	20%	13%	-2%	1%
CCc1nc2c(OCc3ccc(F)cc3)cccn2c1N(C)C(=O)COc1ccccc1	0	?	?	21µM*	?
Cc1c2c(nc3ccccc13)OCC2	-3	?	?	-12%	-23%
CCc1cc2c(=O)c(-c3nc4ccccc4n3C)c(C(C)C)oc2c(CN2CCN(C)CC2)c1O	-8	-6%	-12%	7.3µM*	12µM*
C=C1/C(=C\C=C2/CCC[C@]3(C)C([C@H](C)CCCC(C)(C)O)CC[C@@H]23)C[C@@H](O)C[C@@H]1O (stereo partly specified)	·	·	·	?	-21%[4.12 µM]
CCc1ccc(NC(=S)NCc2ccccc2)cc1	21	12%	9%	2%	14%
C=CCn1c(CCNC(=O)c2ccccc2F)nnc1SCC(=O)Nc1nc2ccccc2s1	-13	14%	-1%	-25%	-15%
CCOc1ccccc1C(=O)N[C@H](C(=O)Nc1nc2c(s1)CCCC2)C(C)C	?	?	?	16µM*	18µM*
COc1ccc(Br)cc1C(=O)Nc1ccccc1-c1ccccc1	42	-24%	?	?	29µM*
COc1ccc(NC(=O)c2cc3cccc(OC)c3oc2=Nc2ccc(C(=O)O)cc2)cc1OC	-1	-9%	0%	9.2µM*	13µM*
CC1CC(C)CN(CCCNS(=O)(=O)c2cc(Br)cc3c2N(C(=O)C2CC2)CC3)C1 (stereo unspecified)	-13	12%	-1%	8%	-11%
COc1ccc(C(=O)C[n+]2cccc3cc(OC)ccc32)cc1	-1	-9%	-16%	?	21µM*
CNS(=O)(=O)c1ccc(NC(=O)c2ccoc2C)cc1	-8	0%	1%	-2%	-26%
CCNS(=O)(=O)c1ccc(S(=O)(=O)N(Cc2ccccn2)C2CCCCC2)cc1	-10	-3%	2%	-29%	-26%
Cc1ccc2nc(N(CCN(C)C)C(=O)c3cc(Cl)sc3Cl)sc2c1	-15	0%	27%	-28%	-17%
COc1ccc(OC)c(-c2cc(C(=O)Nc3c(C)nn(Cc4ccccc4)c3C)no2)c1	?	?	-27%	18µM*	23µM*
CC1CN(S(=O)(=O)c2ccc(C(=O)N(CCCN(C)C)c3nc4c(Cl)cccc4s3)cc2)CC(C)O1 (stereo unspecified)	-54*	-9%	-6%	-29%	2%
COCCn1c(SCC(=O)c2ccccc2)nc2ccccc2c1=O	-15	1%	-2%	-24%	?
Cc1nnc(N2CCCC(C(=O)NCc3cccc(F)c3)C2)c2nn(-c3ccccc3)c(C)c12 (stereo unspecified)	?	-15%	-4%	?	13µM*

Assay outcomes from PubChem.
